Test results as given in PubChem BioAssay AID1159580 (chemical genetic matrix, 2015).
Several values for one entry are separate records, joined by “and”; a condition that tells them apart may be missing. Equal values may be shown once. Screen size: about 5,500 compounds; about 2,000 (36%) were called active. Another 18% or so got no clear call; they are omitted. No stated cut-off is given here; in the data, active means normalized growth mostly below about 0.91 (no sharp cut-off); inconclusive means no clear call, values can overlap the other calls; inactive means mostly above about 0.92. This is one part of the list.

Assay: chemical genetic growth profiling, strain panel (AID 1159580);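 further: tested at 20 µM; growth read once vehicle control cultures reached saturation at 30 °C; 1 = growth at the plate median or of vehicle wells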
Conditions: S. cerevisiae deletion strains, growth OD

Measured: normalized growth

CC(=O)Nc1ccccc1
inactive: locus YAL021C, strain ccr4, stronger effect = lower value 0.971 | locus YAL026C, strain drs2, stronger effect = lower value 0.977 | locus YAL030W, strain snc1, stronger effect = lower value 0.972 | locus YBL061C, strain skt5, stronger effect = lower value 0.962 | locus YBR009C, strain hhf1, stronger effect = lower value 0.977 | locus YBR021W, strain FUR4, stronger effect = lower value 1.02 | locus YBR023C, strain chs3, stronger effect = lower value 0.961 | locus YBR171W, strain sec66, stronger effect = lower value 0.965 | locus YBR229C, strain ROT2, stronger effect = lower value 0.957 | locus YBR231C, strain swc5, stronger effect = lower value 0.963 | locus YBR279W, strain paf1, stronger effect = lower value 0.981 | locus YCL011C, strain gbp2, stronger effect = lower value 0.962 | locus YCL016C, strain dcc1, stronger effect = lower value 0.966 | locus YCL029C, strain bik1, stronger effect = lower value 0.983 | locus YCL061C, strain MRC1, stronger effect = lower value 0.987 | locus YCL069W, strain vba3, stronger effect = lower value 0.962 | locus YCR088W, strain abp1, stronger effect = lower value 0.976 | locus YDL005C, strain med2, stronger effect = lower value 0.98 | locus YDL035C, strain GPR1, stronger effect = lower value 0.987 | locus YDL040C, strain nat1, stronger effect = lower value 0.97 | locus YDL074C, strain BRE1, stronger effect = lower value 0.963 | locus YDL101C, strain DUN1, stronger effect = lower value 0.98 | locus YDL134C, strain PPH21, stronger effect = lower value 1.02 | locus YDL185W, strain tfp1, stronger effect = lower value 0.986 | locus YDL192W, strain arf1, stronger effect = lower value 0.985 | locus YDR001C, strain nth1, stronger effect = lower value 0.974 | locus YDR069C, strain doa4, stronger effect = lower value 0.959 | locus YDR101C, strain arx1, stronger effect = lower value 0.982 | locus YDR137W, strain rgp1, stronger effect = lower value 1.01 | locus YDR150W, strain NUM1, stronger effect = lower value 0.983 | locus YDR159W, strain sac3, stronger effect = lower value 0.977 | locus YDR162C, strain NBP2, stronger effect = lower value 0.995 | locus YDR195W, strain ref2 0.935 | locus YDR297W, strain sur2, stronger effect = lower value 0.975 | locus YDR318W, strain mcm21, stronger effect = lower value 0.999 | locus YDR334W, strain swr1, stronger effect = lower value 0.956 | locus YDR335W, strain msn5, stronger effect = lower value 0.982 | locus YDR388W, stronger effect = lower value 0.986 | locus YDR392W, strain spt3, stronger effect = lower value 0.993 | locus YDR502C, strain sam2, stronger effect = lower value 0.989 | locus YEL003W, strain gim4, stronger effect = lower value 0.973 | locus YEL037C, strain rad23, stronger effect = lower value 0.972 | locus YEL061C, strain CIN8 (second series), stronger effect = lower value 0.962 | locus YEL061C, strain CIN8, stronger effect = lower value 0.975 | locus YER015W, strain faa2, stronger effect = lower value 0.977 | locus YER016W, strain bim1, stronger effect = lower value 0.973 | locus YER110C, stronger effect = lower value 0.977 | locus YER111C, strain swi4, stronger effect = lower value 0.972 | locus YER155C, strain BEM2 (second series), stronger effect = lower value 0.981 | locus YER155C, strain BEM2, stronger effect = lower value 0.999 | locus YER167W, strain BCK2, stronger effect = lower value 0.999 | locus YFR010W, strain ubp6, stronger effect = lower value 0.96 | locus YGL078C, strain dbp3, stronger effect = lower value 0.99 | locus YGL086W, strain mad1, stronger effect = lower value 0.981 | locus YGL167C, strain pmr1, stronger effect = lower value 0.947 | locus YGL173C, strain kem1, stronger effect = lower value 0.967 | locus YGL227W, strain vid30, stronger effect = lower value 0.966 | locus YGL240W, strain doc1, stronger effect = lower value 0.965 | locus YGL248W, strain PDE1, stronger effect = lower value 0.976 | locus YGL253W, strain hxk2, stronger effect = lower value 0.982 | locus YGR135W, strain pre9, stronger effect = lower value 1 | locus YGR229C, strain SMI1, stronger effect = lower value 0.973 | locus YGR252W, strain gcn5, stronger effect = lower value 0.968 | locus YHR013C, strain ard1, stronger effect = lower value 0.942 | locus YHR027C, strain rpn1, stronger effect = lower value 0.973 | locus YHR030C, strain SLT2, stronger effect = lower value 0.991 and 0.975 | locus YHR079C, strain IRE1 (second series), stronger effect = lower value 0.99 | locus YHR079C, strain IRE1, stronger effect = lower value 0.969 | locus YHR094C, strain hxt1, stronger effect = lower value 0.988 | locus YHR129C, strain ARP1, stronger effect = lower value 0.993 | locus YHR142W, strain chs7, stronger effect = lower value 0.963 | locus YHR200W, strain rpn10, stronger effect = lower value 0.986 | locus YIL066C, strain RNR3, stronger effect = lower value 0.968 | locus YIL073C, strain SPO22, stronger effect = lower value 1.03 | locus YIL125W, strain kgd1, stronger effect = lower value 0.983 | locus YIR030C, strain dcg1, stronger effect = lower value 0.988 | locus YJL092W, strain hpr5, stronger effect = lower value 0.977 | locus YJL095W, strain BCK1 (second series), stronger effect = lower value 0.966 | locus YJL095W, strain BCK1, stronger effect = lower value 0.98 and 0.984 | locus YJL115W, strain asf1, stronger effect = lower value 0.951 | locus YJL129C, strain trk1, stronger effect = lower value 0.981 | locus YJL134W, strain LCB3, stronger effect = lower value 0.992 | locus YJL154C, strain vps35, stronger effect = lower value 0.975 | locus YJL164C, strain tpk1, stronger effect = lower value 0.963 | locus YJL166W, strain qcr8, stronger effect = lower value 0.976 | locus YJL168C, strain set2, stronger effect = lower value 0.978 | locus YJL187C, strain SWE1 (second series), stronger effect = lower value 0.965 | locus YJL187C, strain SWE1, stronger effect = lower value 0.972 | locus YJR043C, strain POL32, stronger effect = lower value 0.968
